# From PubChem BioAssay (EPA / NIEHS)
# Activity calls are given as the source filed them. Rule for the calls: active = hit-call score of the fitted dose curve at least 0.9, where 1 is the maximum; inactive = score below 0.9.
# Read-out: Low-density lipoprotein receptor (LDLR), LDLR (gene 3949)
# Assay: BSK_CASM3C_LDLR: BioMAP Diversity Plus: CASM3C Assay for Low-density lipoprotein receptor (LDLR) Biomarker Activity (AID 2283045);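 note: LDLR protein level on the cell surface quantified by ELISA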
# Settings: primary human coronary artery smooth muscle cells; actives raise or lower the signal
SMILES,outcome,AC50
Nc1nc2ncc(CNc3ccc(C(=O)N[C@@H](CCC(=O)O)C(=O)O)cc3)nc2c(=O)[nH]1,inactive,–
COCCOCCOCCOC,inactive,–
COCCOc1cc2cc(C(=O)NC3CCN(C(C)C)CC3)n(CC(=O)Nc3ccc(Cl)cn3)c2cn1,inactive,–
CC(C)CCCCCCCOC(=O)CCCCC(=O)OCCCCCCCC(C)C,inactive,–
O=C(CCCCCCCCc1cccnc1)N1CCC(C=C(c2ccccc2)c2ccccc2)CC1,–,34.3 µM (active)
CCc1cc(SCc2sc(-c3ccc(C(F)(F)F)cc3)nc2CN2CCN(c3ccc(OC)cc3)CC2)ccc1OCC(=O)O,–,31.7 µM (active)
Cn1c(=O)c2c(ncn2C)n(C)c1=O,inactive,–
Cn1c(=O)cc(Oc2ccc(F)cc2F)c2cnc(NCC(C)(C)O)nc21,inactive,–
CC(C)CCO,inactive,–
O=c1n(CC2CO2)c(=O)n(CC2CO2)c(=O)n1CC1CO1 (stereo not drawn),inactive,–
CCNc1ccccc1,inactive,–
CCOCCOCCOCCO,inactive,–
COc1ccc2sc(C(=O)Nc3nnn[nH]3)c(OC(C)C)c2c1,inactive,–
Cc1[nH]cnc1C[C@H]1CCc2c(C)c3ccccc3n2C1=O,–,18.5 µM (active)
COC(=O)c1ccccc1O,inactive,–
CC(C)=CCC/C(C)=C/CO,inactive,–
CC(C)CCCCCCOC(=O)c1ccc(C(=O)OCCCCCCC(C)C)c(C(=O)OCCCCCCC(C)C)c1,inactive,–
COc1ccc(/C=C/S(=O)(=O)NC(=O)c2ccc(C)cc2Cl)cc1,inactive,–
CCN(C(=O)c1cc(C)cc(OC[C@H](C)Nc2ccncc2)c1)C(C)C,inactive,–
CCCN(C1CCN(C(=O)C2CCNCC2)CC1)[C@@H]1CCc2ccc(OC)cc2C1,–,35 µM (active)
Cc1c(-c2cccnc2)c2ccccc2n1CCCCC(=O)O,inactive,–
CC[C@H]1OC(=O)[C@H](C)[C@@H](O[C@H]2C[C@@](C)(OC)[C@@H](O)[C@H](C)O2)[C@H](C)[C@@H](O[C@@H]2O[C@H](C)C[C@H](N(C)C)[C@H]2O)[C@](C)(O)C[C@@H](C)C(=O)[C@H](C)[C@@H](O)[C@]1(C)O,inactive,–
CN(C)c1ccc(N=NS(=O)(=O)O)cc1,inactive,–
O=c1[nH]c2ccc(S(=O)CCN3CCC(Cc4ccc(F)cc4)CC3)cc2o1 (stereo not drawn),inactive,–
Cn1cnc([N+](=O)[O-])c1Sc1ncnc2nc[nH]c12,inactive,–
CCOC(=O)CC(CC(=O)OCC)(OC(C)=O)C(=O)OCC,inactive,–
O=C(OC[C@H]1O[C@@H](OC(=O)c2cc(O)c(O)c(OC(=O)c3cc(O)c(O)c(O)c3)c2)[C@H](OC(=O)c2cc(O)c(O)c(OC(=O)c3cc(O)c(O)c(O)c3)c2)[C@@H](OC(=O)c2cc(O)c(O)c(OC(=O)c3cc(O)c(O)c(O)c3)c2)[C@@H]1OC(=O)c1cc(O)c(O)c(OC(=O)c2cc(O)c(O)c(O)c2)c1)c1cc(O)c(O)c(OC(=O)c2cc(O)c(O)c(O)c2)c1,inactive,–
CC(C)=CCCC(C)=CC=O,inactive,–
CCOc1cccc(-n2cc(C(=O)N3CCN(c4cc(C(=O)O)c5ccccc5c4)CC3)nc2-c2ccc(C)cc2)c1,inactive,–

# Read-out: Monocyte Chemoattractant Protein-1 (MCP1), CCL2 (gene 6347)
# Assay: BSK_CASM3C_MCP1: BioMAP Diversity Plus: CASM3C Assay for Monocyte Chemoattractant Protein-1 (MCP1) Biomarker Activity (AID 2283046);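 note: MCP-1 level quantified by ELISA 24 h after dosing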
# Settings: primary human coronary artery smooth muscle cells; actives raise or lower the signal
SMILES,outcome,AC50
Nc1nc2ncc(CNc3ccc(C(=O)N[C@@H](CCC(=O)O)C(=O)O)cc3)nc2c(=O)[nH]1,inactive,–
COCCOCCOCCOC,inactive,–
COCCOc1cc2cc(C(=O)NC3CCN(C(C)C)CC3)n(CC(=O)Nc3ccc(Cl)cn3)c2cn1,inactive,–
CC(C)CCCCCCCOC(=O)CCCCC(=O)OCCCCCCCC(C)C,inactive,–
O=C(CCCCCCCCc1cccnc1)N1CCC(C=C(c2ccccc2)c2ccccc2)CC1,–,38.2 µM (active)
CCc1cc(SCc2sc(-c3ccc(C(F)(F)F)cc3)nc2CN2CCN(c3ccc(OC)cc3)CC2)ccc1OCC(=O)O,–,37.4 µM (active)
Cn1c(=O)c2c(ncn2C)n(C)c1=O,inactive,–
Cn1c(=O)cc(Oc2ccc(F)cc2F)c2cnc(NCC(C)(C)O)nc21,inactive,–
CC(C)CCO,inactive,–
O=c1n(CC2CO2)c(=O)n(CC2CO2)c(=O)n1CC1CO1 (stereo not drawn),inactive,–
CCNc1ccccc1,inactive,–
CCOCCOCCOCCO,inactive,–
COc1ccc2sc(C(=O)Nc3nnn[nH]3)c(OC(C)C)c2c1,–,15.8 µM (active)
Cc1[nH]cnc1C[C@H]1CCc2c(C)c3ccccc3n2C1=O,inactive,–
COC(=O)c1ccccc1O,inactive,–
CC(C)=CCC/C(C)=C/CO,inactive,–
CC(C)CCCCCCOC(=O)c1ccc(C(=O)OCCCCCCC(C)C)c(C(=O)OCCCCCCC(C)C)c1,inactive,–
COc1ccc(/C=C/S(=O)(=O)NC(=O)c2ccc(C)cc2Cl)cc1,inactive,–
CCN(C(=O)c1cc(C)cc(OC[C@H](C)Nc2ccncc2)c1)C(C)C,inactive,–
CCCN(C1CCN(C(=O)C2CCNCC2)CC1)[C@@H]1CCc2ccc(OC)cc2C1,inactive,–
Cc1c(-c2cccnc2)c2ccccc2n1CCCCC(=O)O,inactive,–
CC[C@H]1OC(=O)[C@H](C)[C@@H](O[C@H]2C[C@@](C)(OC)[C@@H](O)[C@H](C)O2)[C@H](C)[C@@H](O[C@@H]2O[C@H](C)C[C@H](N(C)C)[C@H]2O)[C@](C)(O)C[C@@H](C)C(=O)[C@H](C)[C@@H](O)[C@]1(C)O,inactive,–
CN(C)c1ccc(N=NS(=O)(=O)O)cc1,inactive,–
O=c1[nH]c2ccc(S(=O)CCN3CCC(Cc4ccc(F)cc4)CC3)cc2o1 (stereo not drawn),inactive,–
Cn1cnc([N+](=O)[O-])c1Sc1ncnc2nc[nH]c12,inactive,–
CCOC(=O)CC(CC(=O)OCC)(OC(C)=O)C(=O)OCC,inactive,–
O=C(OC[C@H]1O[C@@H](OC(=O)c2cc(O)c(O)c(OC(=O)c3cc(O)c(O)c(O)c3)c2)[C@H](OC(=O)c2cc(O)c(O)c(OC(=O)c3cc(O)c(O)c(O)c3)c2)[C@@H](OC(=O)c2cc(O)c(O)c(OC(=O)c3cc(O)c(O)c(O)c3)c2)[C@@H]1OC(=O)c1cc(O)c(O)c(OC(=O)c2cc(O)c(O)c(O)c2)c1)c1cc(O)c(O)c(OC(=O)c2cc(O)c(O)c(O)c2)c1,–,6.1 µM (active)
CC(C)=CCCC(C)=CC=O,inactive,–
CCOc1cccc(-n2cc(C(=O)N3CCN(c4cc(C(=O)O)c5ccccc5c4)CC3)nc2-c2ccc(C)cc2)c1,–,34.5 µM (active)
